Pf apPOL block: Pf-apPOL inhibitors, biochemical, fluorescence; Plasmodium falciparum apicoplast DNA polymerase (apPOL); Recombinant Pf-apPOL, molecular beacon fluorescence, 1.5 h; inhibition, % at 10 µM; hit rate 0.25% among 210,000; AID 1794808, 2022
mHTT CaM bind: mutant huntingtin-calmodulin interaction inhibitors – biochemical, AlphaScreen, primary screen | AlphaScreen His-mHTT/GST-CaM binding, luminescence | hit rate 3.6% among 190,000 | P42858 | inhibition, % at 15 µM | AID 1671202, 2021;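 note: 0% = both proteins with DMSO and 100% = one protein alone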
* hit, by the source's call; · = not tested or not shown. Compounds with a hit are over-represented: about 3.6% of the library has one in this group of screens. Cut-off read from the data, not from the text of the source: active = inhibition above about 50%; inactive = the rest.

SMILES	Pf apPOL block	mHTT CaM bind
Cc1ccc2c(c1)N(c1ccc(C(C)C)cc1)C=C(C#N)S2(=O)=O	1	-8
Oc1ccc(/C=C/c2nc(-c3ccccc3O)n(-c3ccccc3)n2)c(O)c1	-77	96*
COc1cccc(C2C3=C(CC(C)(C)CC3=O)Nc3nc(-c4cccc(Cl)c4)nn32)c1 (configuration not stated)	-2	1
O=C(c1ccsc1)N1CCCCC1c1nncn1Cc1ccccc1 (configuration not stated)	2	-6
COc1ccc(OC)c(NC(=O)c2c(NC(=O)CN3CCOCC3)sc3c2CCC3)c1	-2	7
O=C(CCS(=O)(=O)c1ccc(Cl)cc1)Nc1nnc(Cc2ccc3c(c2)OCO3)o1	8	4
O=C(O)c1ccc(C2Nc3ccc(F)cc3C3C=CCC32)cc1 (configuration not stated)	-8	79*
O=C1c2ccccc2-c2onc3c(Br)cc(Br)c1c23	-1	10
COc1ccccc1NCC(=O)NN	43	3
CCCN1CCN(c2ncc3c(n2)CCN(Cc2ccc(OCC)cc2)C3)CC1	-1	12
CCn1c(=O)[nH]c2ccc(Br)cc2c1=O	7	5
CCOc1ccc(C2C3=C(CCCC3=O)Nc3ncnn32)cc1 (configuration not stated)	-1	-7
CCC1(CC)OC(c2c([N+](=O)[O-])cc([N+](=O)[O-])cc2[N+](=O)[O-])Nc2ccccc21 (configuration not stated)	0	79*
C(=C1c2ccccc2-c2ccccc21)c1ccccn1	-4	-142
COc1ccc(C2=NN(C(=O)CN3CCOCC3)C(c3ccc(F)cc3)C2)cc1 (configuration not stated)	-4	40
O=c1[nH]c(/C=C/c2ccc(Cl)cc2)nc2ccccc12	-2	-1
COc1ccc2[nH]cc(CCN3CC(C(=O)Nc4nc5ccc(C)cc5s4)CC3=O)c2c1 (configuration not stated)	-2	56*
CCC(=O)NCc1nc2c(n1C)CN(S(=O)(=O)c1cc(C)ccc1C)CC2	-7	2
COc1ccccc1/C=C1\C(=O)Nc2ccc(Cl)cc21	-1	24
COc1ccc(N(CC(=O)Nc2cccc(C)c2C)S(C)(=O)=O)c(OC)c1	-3	4
CC1=NN(c2ccccc2)C(=O)/C1=C/c1ccc(-c2ccc(Cl)c(C(=O)O)c2)o1	-3	77*
CCCC1c2cccn2CCN1C(=O)Nc1ccc(C)c(F)c1 (configuration not stated)	3	51*
CN(CCCNC(=O)C1CCCN(c2nnc3ccccn23)C1)c1ccccc1 (configuration not stated)	-4	39
COCOCCn1cc(CN2CCS(=O)(=O)N(Cc3ccc(-c4ccc(Cl)cc4)cc3)C(C)C2=O)nn1 (configuration not stated)	-21	14
COc1ccccc1NS(=O)(=O)c1cc(C(=O)Nc2ccccc2)ccc1C	6	14
SMILES	Pf apPOL block	mHTT CaM bind
CCC(=O)N1CCc2cc(Br)cc(S(=O)(=O)Nc3cccc(C(F)(F)F)c3)c21	1	6
O=C(NCc1ccco1)Nc1ccc2snnc2c1	-2	4
COc1ccc(-c2nc3c4cnn(-c5ccc(C)cc5)c4ncn3n2)cc1OC	-5	-1
CC(C)C(=O)Nc1ccc(C2(C(=O)N3CCN(c4ccccc4)CC3)CCCCC2)cc1	7	51*
CCOC(=O)Nc1nc2c(s1)CN(C(=O)Nc1ccc3c(c1)OCO3)CC2	-2	9
CCN1C(=O)C(C)(C(=O)Nc2ccc(OC)cc2OC)Oc2cccnc21 (configuration not stated)	-5	-8
COc1ccc(NC(=O)CSc2nccn2C)cc1	4	-2
O=C(c1ccc2[nH]ccc2c1)N1CCc2nc3cc(-c4ccccc4Cl)[nH]n3c(=O)c2C1	23	96*
CCCCCCN1C[C@H](n2cc(C3CC3)nn2)[C@@H](O)C[C@@H]1c1ccc(Cl)cc1	-1	100*
Cn1nnc2c(N3CCN(C(=O)C4c5ccccc5Oc5ccccc54)CC3)ncnc21	-1	58*
COc1ccccc1/C=C1\N=C(c2ccc(OC)c([N+](=O)[O-])c2)OC1=O	4	0
O=C(c1ccc(Cl)c(Cl)c1)N1CCC(=O)N([C@H](COCc2cccc(C(F)(F)F)c2)Cc2ccccc2)CC1	-4	100*
Cc1ccc(NC(=O)CSc2nnc(-c3ccco3)c(-c3ccco3)n2)cc1C	8	93*
CN1CCN(C(=O)CN(Cc2ccccc2F)S(=O)(=O)c2ccc(Cl)cc2)CC1	-3	8
COc1cccc(CN2CCc3c(cc(C(=O)Nc4cc(C)ccc4OC)n3C)C2)c1	-5	86*
CCc1ccc(C2C(C#N)=C(SCC(=O)c3ccc([N+](=O)[O-])cc3)NC(C)=C2C(C)=O)cc1 (configuration not stated)	2	60*
COc1ccccc1C1CC(=O)N(C)C2=C1C(=O)CC(C)(C)C2 (configuration not stated)	-3	1
O=C(Cc1ccc(F)cc1)Nc1nc(-c2ccccn2)cs1	-8	85*
CSCc1csc(NC(=O)C2CCCC2)n1	-2	-10
COC(=O)Nc1ccc(S(=O)(=O)N2CCC(C(=O)Nc3cccc(OC)c3)CC2)cc1	-3	11
CCCCN(CC)S(=O)(=O)c1ccc(C(=O)Nc2nnc(C3CC3)o2)cc1	-18	16
Cc1c(C(=O)N2CCN(C)CC2)c(C2CC2)nn1-c1ccc(Cl)c(Cl)c1	-3	56*
Cc1nc(-c2c(C)oc3cc(O)cc(C)c3c2=O)cs1	-4	0
O=C(NCCCn1ccnc1)C(=O)Nc1ccc2c(c1)OCCO2	-2	-3
CCCn1ccc2sc(C)c(C(=O)N3CCCC3)c2c1=O	3	6
SMILES	Pf apPOL block	mHTT CaM bind
CCC1(C)N=NC(C)(CC)C1O (configuration not stated)	1	·
Cc1cccc2sc(NC(=O)c3coc(NC(=O)c4cccs4)n3)nc12	-19	99*
Cc1ccccc1-n1c(SCC(=O)Nc2ccc3c(c2)OCCO3)nc2[nH]ncc2c1=O	-21	16
O=S(=O)(c1cccnc1)N1CCC2(CC1)OCCS2	9	-11
CCC(C)(C(=O)NC1CCCCC1)N(C)C(=O)Cc1c[nH]c2ccccc12 (configuration not stated)	-2	7
Cc1onc(-c2c(Cl)cccc2Cl)c1C(=O)Nc1ccc(F)c([N+](=O)[O-])c1	42	63*
COc1ccc(CNC(=O)c2cc3c(s2)CCN(C(C)=O)C3)cc1OC	-1	5
CC1CC(=O)Nc2ccccc2N1S(=O)(=O)c1ccc(-c2ccccn2)s1 (configuration not stated)	-8	·
O=C1CSC(c2cn(-c3ccccc3)nc2-c2cccnc2)N1Cc1ccccc1 (configuration not stated)	-36	28
CC(=O)c1c(C)[nH]c(C(=O)OC(C)(C)C)c1C	·	-6
COc1cc(C2NC(=O)CCC2[N+](=O)[O-])ccc1OCc1ccccc1 (configuration not stated)	2	-1
N#Cc1cc2c(nc1SCC(=O)c1ccc(Cl)cc1)CCCC2	1	-7
OCCN=Cc1c(O)n(-c2c(Cl)cccc2Cl)c2ccccc12	-1	85*
CCC(=O)Nc1cccc(-c2noc(C3CCCN(C(=O)Cc4cccc(F)c4)C3)n2)c1 (configuration not stated)	3	7
CC(C)(O)C#Cc1ccc(N2C(c3ccsc3)=Cc3ccc(F)cc3C2c2c[nH]c3ccc(C#N)cc23)cc1 (configuration not stated)	-4	-7
